Laboratory results as given in PubChem BioAssay (NCATS).
Records with an inconclusive call do not appear. The source made the active and inactive calls. Unless noted, calls follow the shape of the dose curve; as a rule, active = well fitted curve in the direction sought with a large enough effect; inconclusive = small, poorly fitted or top-dose-only effect, or another doubt; inactive = no such curve, though single readings can be large; an effect the other way counts as inactive or inconclusive.

How the values were obtained:
[1] = Quantitative High-Throughput drug screen in 47 multiple myeloma cell lines against the NCATS MIPE library collection: VP6_DJ cell viability assay (AID 1919867); also: nearly all actives have a fitted effect of over 40% in size; also: potency is read from the fitted curve at half-maximal effect
In short: (§1)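 MIPE 4.0 approved/investigational drugs; 500 cells/well; 48 h 37 °C humidified 5% CO2; CTG luminescence readout; DMSO = 100%, media = 0% viability.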

[2] = Quantitative High-Throughput drug screen in 47 multiple myeloma cell lines against the NCATS MIPE library collection: PE2_PLB cell viability assay (AID 1919869); also: nearly all actives have a fitted effect of over 35% in size; also: potency is read from the fitted curve at half-maximal effect
In short: as §1

[3] = Quantitative High-Throughput drug screen in 47 multiple myeloma cell lines against the NCATS MIPE library collection: PCM6_Riken cell viability assay (AID 1919870); also: nearly all actives have a fitted effect of over 30% in size; also: potency is read from the fitted curve at half-maximal effect
In short: as §1

[4] = Quantitative High-Throughput drug screen in 47 multiple myeloma cell lines against the NCATS MIPE library collection: RPMI8226_ATCC cell viability assay (AID 1919871); also: nearly all actives have a fitted effect of over 30% in size; also: potency is read from the fitted curve at half-maximal effect
In short: as §1

[5] = Quantitative High-Throughput drug screen in 47 multiple myeloma cell lines against the NCATS MIPE library collection: OPM2_DSMZ cell viability assay (AID 1919872); also: nearly all actives have a fitted effect of over 30% in size; also: potency is read from the fitted curve at half-maximal effect
In short: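 Approved and investigational drugs from MIPE 4.0 were added by pin tool to 500 cells per well. After 48 hours at 37C, ATP-based CellTiter-Glo luminescence indicated remaining viability.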

[6] = Quantitative High-Throughput drug screen in 47 multiple myeloma cell lines against the NCATS MIPE library collection: KMS28BM_JCRB cell viability assay (AID 1919874); also: nearly all actives have a fitted effect of over 35% in size; also: potency is read from the fitted curve at half-maximal effect
In short: as §1

[7] = qHTS drug screen for cell cycle checkpoint inhibitors in PARPi-resistant BRCA-mutant ovarian cancer cell lines. (AID 1963452; calls by dose curve; also: potency is read from the fitted curve at half-maximal effect); conditions: PEO1/OlaR viability, CellTiter-Glo luminescence, 96 h; for Z-AUC: stronger effect = lower value
In short: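 PEO1, PEO4 and PEO1/OlaR ovarian cancer cells, 600 per well, exposed 96 h at 37C to a dilution series. Viability read by CellTiter-Glo luminescence, normalized to DMSO and empty wells; activity summarized as Z-AUC.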

[8] = Quantitative High-Throughput drug screen in 47 multiple myeloma cell lines against the NCATS MIPE library collection: KMS11_JCRBsus cell viability assay (AID 1919873); also: nearly all actives have a fitted effect of over 50% in size; also: potency is read from the fitted curve at half-maximal effect
In short: as §1

[9] = Quantitative High-Throughput drug screen in 47 multiple myeloma cell lines against the NCATS MIPE library collection: UTMC2_PLB cell viability assay (AID 1919868); also: nearly all actives have a fitted effect of over 55% in size; also: potency is read from the fitted curve at half-maximal effect
In short: as §1

[10] = target: Cytochrome P450 3A4 (Homo sapiens) (UniProt P08684); test: qHTS for inhibitors of CYP3A4 against the NCATS DSHEA and TCM libraries (AID 1919971);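 also: % is scaled to controls: 0 for no effect and ±100 for the full control effect; inhibition lowers luminescence from luciferin made by CYP3A4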
Cytochrome P450 3A4 (Homo sapiens), sequence (P08684 whole entry, looked up): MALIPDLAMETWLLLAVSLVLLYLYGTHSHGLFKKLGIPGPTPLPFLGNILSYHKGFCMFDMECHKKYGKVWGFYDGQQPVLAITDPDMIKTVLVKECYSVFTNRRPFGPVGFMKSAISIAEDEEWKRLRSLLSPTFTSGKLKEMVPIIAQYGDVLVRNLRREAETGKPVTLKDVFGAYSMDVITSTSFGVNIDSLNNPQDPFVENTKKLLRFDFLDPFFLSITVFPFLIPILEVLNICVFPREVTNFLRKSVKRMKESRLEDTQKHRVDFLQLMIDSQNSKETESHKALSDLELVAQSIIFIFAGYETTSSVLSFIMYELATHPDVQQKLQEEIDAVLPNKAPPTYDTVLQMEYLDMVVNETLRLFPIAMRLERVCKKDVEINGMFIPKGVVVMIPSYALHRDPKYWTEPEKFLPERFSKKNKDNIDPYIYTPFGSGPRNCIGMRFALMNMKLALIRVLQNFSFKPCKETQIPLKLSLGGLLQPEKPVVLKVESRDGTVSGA
In short: (§2)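 Luminescent P450-Glo format: compounds preincubated 15 min with enzyme and luciferin substrate, reaction run 30-45 min after NADPH regeneration solution. Intraplate controls: ketoconazole for CYP3A4 and CYP2C19, sulfaphenazole for CYP2C9.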

[11] = target: Cytochrome P450 2D6 (Homo sapiens) (UniProt P10635); test: qHTS for inhibitors of CYP2D6 against the NCATS DSHEA and TCM libraries (AID 1919972); also: % is scaled to controls: 0 for no effect and ±100 for the full control effect
Cytochrome P450 2D6 (Homo sapiens), sequence (P10635 whole entry, looked up): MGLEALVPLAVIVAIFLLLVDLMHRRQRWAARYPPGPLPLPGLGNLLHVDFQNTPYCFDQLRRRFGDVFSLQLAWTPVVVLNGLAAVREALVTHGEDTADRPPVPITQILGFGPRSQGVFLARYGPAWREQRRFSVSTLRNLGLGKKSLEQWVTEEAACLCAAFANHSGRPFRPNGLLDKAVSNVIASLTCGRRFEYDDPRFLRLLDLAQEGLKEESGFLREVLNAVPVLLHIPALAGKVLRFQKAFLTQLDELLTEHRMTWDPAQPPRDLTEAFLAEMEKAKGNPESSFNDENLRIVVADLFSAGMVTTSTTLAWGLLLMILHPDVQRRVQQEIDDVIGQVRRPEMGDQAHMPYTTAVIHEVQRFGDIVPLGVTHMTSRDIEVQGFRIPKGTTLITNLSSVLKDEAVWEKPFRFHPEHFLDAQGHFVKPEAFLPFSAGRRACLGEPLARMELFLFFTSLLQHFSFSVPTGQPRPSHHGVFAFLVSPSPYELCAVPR
In short: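 Luminescent P450-Glo read-out of CYP2D6 turnover of a luciferin substrate after NADPH-driven reaction of 30-45 min at room temperature. Compounds were first preincubated 15 min with enzyme at titrated concentrations; quinidine was the intraplate control.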

[12] = target: Cytochrome P450 2C9 (Homo sapiens) (UniProt P11712); test: qHTS for inhibitors of CYP2C9 against the NCATS DSHEA and TCM libraries (AID 1919973);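 also: luminogenic pro-luciferin CYP2C9 substrate turned into luciferin with NADPH regeneration; series mostly up to about 34 µM; % is scaled to controls: 0 for no effect and ±100 for the full control effect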
Cytochrome P450 2C9 (Homo sapiens), sequence (P11712 whole entry, looked up): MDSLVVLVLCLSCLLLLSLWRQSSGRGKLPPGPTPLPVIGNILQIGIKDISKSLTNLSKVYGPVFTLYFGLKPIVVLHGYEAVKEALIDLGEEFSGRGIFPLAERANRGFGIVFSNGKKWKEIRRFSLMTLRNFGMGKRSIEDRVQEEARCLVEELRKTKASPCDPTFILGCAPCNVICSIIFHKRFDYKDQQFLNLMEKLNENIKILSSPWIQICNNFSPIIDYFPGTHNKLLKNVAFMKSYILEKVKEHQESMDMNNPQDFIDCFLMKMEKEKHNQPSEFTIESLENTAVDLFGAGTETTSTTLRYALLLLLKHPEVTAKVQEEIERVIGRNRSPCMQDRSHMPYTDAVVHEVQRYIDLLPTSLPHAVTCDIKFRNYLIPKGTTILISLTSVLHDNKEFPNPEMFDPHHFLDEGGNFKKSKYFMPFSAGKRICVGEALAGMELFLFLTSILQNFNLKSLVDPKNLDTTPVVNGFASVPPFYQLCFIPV
In short: as §2

[13] = target: Cytochrome P450 2C19 (Homo sapiens) (UniProt P33261); test: qHTS for inhibitors of CYP2C19 against the NCATS DSHEA and TCM libraries (AID 1919974);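 also: luminescence from luciferin released by CYP2C19 oxidation of a pro-luciferin substrate; % is scaled to controls: 0 for no effect and ±100 for the full control effect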
Cytochrome P450 2C19 (Homo sapiens), sequence (P33261 whole entry, looked up): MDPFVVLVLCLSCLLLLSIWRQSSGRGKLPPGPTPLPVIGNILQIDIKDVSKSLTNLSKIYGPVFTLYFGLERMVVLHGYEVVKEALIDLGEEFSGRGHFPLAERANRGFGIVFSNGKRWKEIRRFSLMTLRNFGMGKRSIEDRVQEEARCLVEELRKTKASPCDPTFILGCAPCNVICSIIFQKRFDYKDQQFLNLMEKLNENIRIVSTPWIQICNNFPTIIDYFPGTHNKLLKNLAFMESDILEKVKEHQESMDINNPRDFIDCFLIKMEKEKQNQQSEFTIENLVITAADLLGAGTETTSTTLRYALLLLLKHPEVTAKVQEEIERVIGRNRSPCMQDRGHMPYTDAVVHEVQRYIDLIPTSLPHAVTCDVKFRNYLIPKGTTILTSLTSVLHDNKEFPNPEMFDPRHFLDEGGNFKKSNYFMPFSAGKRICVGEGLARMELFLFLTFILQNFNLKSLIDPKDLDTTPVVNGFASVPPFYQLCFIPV
In short: as §2

[14] = KB-3-1 P-gp reporter qHTS against the NCATS DSHEA and TCM libraries (AID 1919975); also: 0% is about no effect
In short: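 Cell viability by CellTiter-Glo luminescence following ~72 h compound exposure (concentration-response). Uses parental, non-P-gp-overexpressing KB-3-1 line, 500 cells/well in DMEM/10% FBS, attached ~4 h before dosing.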

[15] = target: Cytochrome P450 1A2 (Homo sapiens) (UniProt P05177); test: qHTS for inhibitors of CYPIA2 against the NCATS DSHEA and TCM libraries (AID 1919976);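 also: light from luciferin formed by CYP1A2 from a pro-luciferin substrate; series mostly up to about 37 µM; % is scaled to controls: 0 for no effect and ±100 for the full control effect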
Cytochrome P450 1A2 (Homo sapiens), sequence (P05177 whole entry, looked up): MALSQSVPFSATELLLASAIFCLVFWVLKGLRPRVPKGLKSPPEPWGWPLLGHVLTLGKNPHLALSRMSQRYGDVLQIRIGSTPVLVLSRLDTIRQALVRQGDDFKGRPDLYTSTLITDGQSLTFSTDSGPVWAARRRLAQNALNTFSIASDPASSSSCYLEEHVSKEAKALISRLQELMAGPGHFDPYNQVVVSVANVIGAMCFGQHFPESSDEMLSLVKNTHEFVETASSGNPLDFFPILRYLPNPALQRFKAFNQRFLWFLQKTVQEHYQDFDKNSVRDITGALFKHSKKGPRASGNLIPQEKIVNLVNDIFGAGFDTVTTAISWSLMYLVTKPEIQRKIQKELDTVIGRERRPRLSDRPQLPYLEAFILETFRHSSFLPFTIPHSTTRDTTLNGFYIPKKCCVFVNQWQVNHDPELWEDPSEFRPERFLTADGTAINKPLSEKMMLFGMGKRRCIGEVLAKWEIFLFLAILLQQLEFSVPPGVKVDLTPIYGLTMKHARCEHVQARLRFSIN
In short: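 Human CYP1A2 with pro-luciferin substrate (typically 100 mM KPO4), 15 min preincubation with compound, then 1x NADPH regeneration for 30-45 min at room temperature in the dark. Luciferin quantified by luciferase luminescence; furafylline intraplate control.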

[16] = qHTS Counterscreen for compound interference against the NCATS DSHEA and TCM libraries (AID 1919978); conditions: firefly luciferase detection reagent interference, luminescence;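 also: compounds preincubated with 1 µM D-luciferin or buffer before detection reagent; % of control where 0% means no effect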
In short: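 With 1 uM D-luciferin or phosphate buffer only, compounds at final 19.5 nM–39.8 uM were incubated for 15 min at room temperature. Luciferase detection reagent was then added, and luminescence was measured after a further 30 min at room temperature.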

[17] = Dual reporter qHTS for agonist of Pregnane X Receptor (hPXR) against the NCATS DSHEA and TCM libraries: Fluorescence readout (AID 1920058); also: 0% is about no effect
In short: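 hPXR-Luc HepG2 cells, 2000/well in charcoal-stripped serum, attached 5 h, dosed for ~24 h at 37 °C. Fluorescence read is CellTiter-Fluor viability (Ex/Em 405/540 nm); rifampicin positive, tetraoctyl ammonium bromide (92 µM) cytotoxicity controls.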

[18] = target: Nuclear receptor subfamily 1 group I member 2 (Homo sapiens) (UniProt O75469); test: Dual reporter qHTS for agonist of Pregnane X Receptor (hPXR) against the NCATS DSHEA and TCM libraries: Luminescence readout (AID 1920059); also: 0% is about no effect
Nuclear receptor subfamily 1 group I member 2 (Homo sapiens), sequence (O75469 whole entry, looked up): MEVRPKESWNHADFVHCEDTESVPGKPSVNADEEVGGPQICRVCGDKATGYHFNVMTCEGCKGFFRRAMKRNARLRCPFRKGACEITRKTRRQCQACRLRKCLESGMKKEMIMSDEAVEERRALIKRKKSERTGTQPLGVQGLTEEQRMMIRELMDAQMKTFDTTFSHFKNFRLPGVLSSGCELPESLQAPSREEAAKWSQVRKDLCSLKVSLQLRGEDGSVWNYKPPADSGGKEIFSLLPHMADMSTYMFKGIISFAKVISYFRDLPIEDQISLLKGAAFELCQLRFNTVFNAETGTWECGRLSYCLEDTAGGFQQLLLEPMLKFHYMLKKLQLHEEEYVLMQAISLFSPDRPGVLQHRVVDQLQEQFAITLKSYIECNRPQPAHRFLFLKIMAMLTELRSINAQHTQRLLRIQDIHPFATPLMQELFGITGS
In short: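 hPXR-LucHepG2 cells in phenol red-free DMEM with 5% charcoal-stripped FBS, 2000 cells/well, attached 5 h, then exposed 24 h at 37C to compounds; rifampicin as positive agonist control (2.8 nM–92 uM). Luciferase luminescence read.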

[19] = target: Nuclear receptor subfamily 1 group I member 2 (Homo sapiens) (UniProt O75469); test: Dual reporter qHTS for antagonist of Pregnane X Receptor (hPXR) against the NCATS DSHEA and TCM libraries: Luminescence Readout (AID 1920060);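 also: HepG2 cells carrying hPXR luciferase reporter stimulated with rifampicin at 2 µM; 0% is about no effect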
In short: (§3)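 In antagonist mode, 2 uM rifampicin was added to hPXR-Luc HepG2 cells alongside test substances, incubated 24 h at 37 C; luminescence gave reporter activity, and CellTiter-Fluor fluorescence (405/540 nm) gave viability.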

[20] = Dual reporter qHTS for antagonist of Pregnane X Receptor (hPXR) against the NCATS DSHEA and TCM libraries: Fluorescence Readout (AID 1920061); also: 0% is about no effect
In short: as §3

[21] = measured here: PEO1 parental Z-AUC

CC(C)C(=O)Nc1ccc([N+](=O)[O-])c(C(F)(F)F)c1
active: Potency [1] 3.32 µM | Potency [2] 3.32 µM | Potency [3] 3.32 µM
-0.423: Z-AUC [7, 21]
0.418: Z-AUC ([7]; measured here: PEO4 Z-AUC)
inactive: Potency [4] | Potency [5] | Potency [6] | Z-AUC [7] -1.15

O=C1c2c(O)ccc(O)c2C(=O)c2c(NCCNCCO)ccc(NCCNCCO)c21
active: Potency [1] 0.662 µM | Potency [2] 0.166 µM | Potency [3] 0.935 µM | Potency [4] 4.69 µM | Potency [5] 3.32 µM | Potency [8] 1.48 µM | Potency [6] 0.662 µM | Potency [7] 0.195 µM
-2.48: Z-AUC [7, 21]
-2.26: Z-AUC ([7]; measured here: PEO4 Z-AUC)

OCCN(CCO)c1nc(N2CCCCC2)c2nc(N(CCO)CCO)nc(N3CCCCC3)c2n1
active: Potency [1] 23.5 µM | Potency [9] 20.9 µM | Potency [8] 16.6 µM | Potency [6] 16.6 µM
0.552: Z-AUC [7, 21]
0.489: Z-AUC ([7]; measured here: PEO4 Z-AUC)
inactive: Z-AUC [7] 1

CN1CCN(CCCN2c3ccccc3Sc3ccc(Cl)cc32)CC1
inactive: Potency [5]
active: Potency [1] 10.5 µM | Potency [9] 23.5 µM | Potency [2] 23.5 µM | Potency [3] 8.33 µM | Potency [8] 14.8 µM | Potency [6] 20.9 µM

CN1C(C(=O)Nc2ccccn2)=C(O)c2ccccc2S1(=O)=O
0.354: Z-AUC ([7]; measured here: PEO4 Z-AUC)
0.178: Z-AUC [7, 21]
inactive: Potency [1] | Potency [2] | Potency [3] | Potency [4] | Potency [5] | Potency [8] | Z-AUC [7] 0.47

Cn1c(=O)c2c(ncn2C)n(C)c1=O
1.21: Z-AUC ([7]; measured here: PEO4 Z-AUC)
1.03: Z-AUC [7, 21]
inactive: Potency [1] | Potency [9] | Potency [2] | Potency [3] | Potency [4] | Potency [5] | Potency [8] | Potency [6] | outcome [10] | outcome [11] | outcome [12] | outcome [13] | outcome [14] | outcome [15] | max response [16] 2.12% | outcome [17] | outcome [18] | outcome [19] | outcome [20] | Z-AUC [7] 1.16

CN(Cc1cnc2nc(N)nc(N)c2n1)c1ccc(C(=O)N[C@@H](CCC(=O)O)C(=O)O)cc1
0.255: Z-AUC ([7]; measured here: PEO4 Z-AUC)
active: Potency [1] 0.0662 µM | Potency [9] 0.166 µM | Potency [2] 0.187 µM | Potency [3] 0.105 µM | Potency [8] 0.0935 µM
inactive: Z-AUC [7] 0.203
0.268: Z-AUC [7, 21]

CN1C2CCC1CC(OC(=O)C(CO)c1ccccc1)C2 (configuration not stated)
inactive: Potency [9] | Potency [2] | Potency [3] | Potency [4] | Potency [5] | Potency [8] | Potency [6] | Z-AUC [7] 0.435
0.73: Z-AUC [7, 21]
-0.0914: Z-AUC ([7]; measured here: PEO4 Z-AUC)
